Assay outcomes from PubChem.
ssDAF-12 act: activates DAF-12 receptor from parasite S. stercoralis; activation, % at 6.8 µM; 370,000 tested, 1% active; HEK293 ssDAF-12/GRIP1 lit1-tk-luc reporter, luminescence; % of 3 µM dafachronic acid response;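 active = activation above the mean over all tested compounds plus 3 SD, cut at about 0.9% in these data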;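 also: 0% = DMSO-only wells and 100% = 3 µM delta7-dafachronic acid wells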
SMARCA2 act: increases SMARCA2 function in MMTV reporter cells; MG213 cells, MMTV-luciferase reporter, dexamethasone, overnight; activation, % at 9.1 µM; 370,000 tested, 1% active; AID 652017; in the data active = activation above about 7.8%;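 also: 0% = vehicle wells and 100% = reference activator wells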
DAX1 StAR inh: DAX1 (NR0B1) inhibition, primary screen; HEK293T StAR-luciferase reporter, SF-1/DAX-1 repression relief; inhibition, % at 6.8 µM; 370,000 tested, 1.1% active; AID 652010;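 active = inhibition above the mean over all tested compounds plus 3 SD, cut at about 3.6% in these data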;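 also: 0% = DAX-1 cells with DMSO and 100% = cells lacking DAX-1 with DMSO; higher inhibition means more luminescence from relief of DAX-1 repression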
hcDAF12 agonist: H. contortus DAF-12 activation, primary screen. HEK293 hcDAF-12 lit1-tk-luc reporter, luminescence; 0% DMSO, 100% Δ7-dafachronic acid. activation, % at 6.8 µM. 370,000 tested, 1.4% active. AID 652067;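 active = activation above the mean of all tested compounds plus 3 SD, cut at about 5.5% in these data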;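 also: 100% = response to 3 µM Δ7-dafachronic acid high control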
hgDAF-12 ag: agonists of H. glycines DAF-12 nuclear receptor; HEK293 GAL4-hgDAF12 UAS-luciferase reporter, agonist luminescence; normalized to butyrate control; activation, % at 6.8 µM; 370,000 tested, 1.8% active; AID 687014;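 active = activation above a cutoff set at the mean of all screened compounds plus 3 SD, cut at about 10% in these data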;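 also: 0% = DMSO wells and 100% = sodium butyrate wells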
hgDAF12 conf: confirmation of H. glycines DAF-12 agonists; shares compounds with hgDAF-12 ag; HEK293 GAL4-hgDAF12 luciferase reporter, agonist mode; percent of butyrate response; activation, % at 6.8 µM; 3,300 tested, 80% active; AID 743050;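 active = mean activation over triplicate wells above the hit cutoff derived from the earlier primary screen, cut at about 11% in these data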;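 also: 0% = DMSO low control and 100% = 2 mM sodium butyrate high control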
LXRb DAF12 ctr: counter-screen for DAF-12 agonists: agonists of human LXR-beta | shares compounds with hgDAF-12 ag | HEK293 Gal4-LXR luciferase reporter, 24 h | activation, % at 6.8 µM | 3,300 tested, under 10 active | AID 743051;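 active = mean activation of the triplicate above a set limit carried over from the primary screen, none filed active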
Target sequence (P55055 whole entry, looked up, the tested form may be a part): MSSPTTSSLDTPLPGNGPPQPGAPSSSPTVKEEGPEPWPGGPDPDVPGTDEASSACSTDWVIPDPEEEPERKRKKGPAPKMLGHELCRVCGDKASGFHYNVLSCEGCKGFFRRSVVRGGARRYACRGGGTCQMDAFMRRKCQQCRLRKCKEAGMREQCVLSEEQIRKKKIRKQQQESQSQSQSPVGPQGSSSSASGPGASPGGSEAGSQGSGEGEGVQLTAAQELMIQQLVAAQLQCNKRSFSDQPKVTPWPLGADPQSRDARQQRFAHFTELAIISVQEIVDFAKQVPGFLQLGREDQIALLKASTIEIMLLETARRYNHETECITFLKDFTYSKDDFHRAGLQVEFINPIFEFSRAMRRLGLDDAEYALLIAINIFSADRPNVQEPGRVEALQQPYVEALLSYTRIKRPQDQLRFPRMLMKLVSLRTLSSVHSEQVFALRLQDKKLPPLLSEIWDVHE
An asterisk follows results filed as active; x = no result given. Most compounds without a hit are left out; they make up all but 4.2% or so of the library.

SMILES | ssDAF-12 act | SMARCA2 act | DAX1 StAR inh | hcDAF12 agonist | hgDAF-12 ag | hgDAF12 conf | LXRb DAF12 ctr
CCCCc1ccc2nc(NC(=O)c3ccco3)sc2c1 | 0 | x | x | 5 | 22* | 19* | 1
O=Cc1ccc(-n2cncn2)cc1 | -2 | -1 | 0 | 1 | 2 | x | x
Cc1cc(N2CCCN(C)CC2)n2nc(C)nc2n1 | -1 | -6 | 0 | -1 | 3 | x | x
C[C@H](O)[C@@H]1C(=O)N2CCc3c([nH]c4c(-c5ccc6c(c5)OCO6)cccc34)[C@@H]2C[C@@H]1N(C)C(=O)Nc1ccccc1 | 1 | 1 | 1 | -3 | 2 | x | x
O=C(N/N=C/c1sc(=O)n(-c2ccccc2)c1Cl)c1ccccc1 | 0 | 4 | 0 | 2 | 24* | 16* | 1
COc1ccc(CN2C(=O)COc3ccccc3C2c2nnnn2C2CCCCC2)cc1 (stereo unspecified) | -1 | -1 | 0 | 0 | 0 | x | x
COC(=O)c1ccc(Cn2ccc3ccc(-c4ccc5ccn(C(=O)C6CCCCC6)c5c4)cc32)cc1 | -1 | -1 | 0 | -3 | 1 | x | x
O=C(NCCN1CCOCC1)c1cc(-c2cccs2)on1 | 0 | -1 | -1 | 1 | 20* | 29* | 0
COCCCN=C1NN=C(c2cc(C)n(Cc3ccco3)c2C)CS1 | 1.6* | 4 | 2 | 2 | 15* | 10 | 1
CCOC(=O)C1=C(CSc2nc(-c3ccccc3)ccc2C#N)OC(N)=C(C#N)C1c1ccccc1 (stereo unspecified) | 0 | 4 | 1 | 2 | 2 | x | x
COC1=C/C(=C/c2c(N)n3nc(-c4ccc(C)cc4)sc3nc2=O)C=CC1=O | 1 | 3 | 1 | 6.2* | 13* | 8 | 0
Cc1cc(NC(=O)OC2CCCCC2)ccc1[N+](=O)[O-] | 0 | 2 | 1 | 2 | 17* | 14* | 1
O=C(Oc1ccccc1)c1ccccc1 | -1 | 3 | -1 | 2 | 2 | x | x
CCCC[C@H](C(=O)N(C)c1ccccc1)[C@@H](O)c1ccc2ccccc2c1 | -1 | -4 | -1 | -2 | -3 | x | x
Cc1cccc(C)c1NC(=O)C(c1ccccc1OC(F)(F)F)N1CCC(c2ccccc2)CC1 (stereo unspecified) | -1 | -3 | 0 | -2 | -1 | x | x
CC(=O)c1ccc(NC(=O)C2CC(=O)N(Cc3ccccc3)C2)cc1 (stereo unspecified) | -1 | 5 | 1 | 0 | 14* | 10 | 0
Cc1cc(NC(=O)CCCS(=O)(=O)c2nc(-c3cccs3)cc(C(F)(F)F)n2)no1 | -1 | -9 | -2 | -1 | -3 | x | x
Cc1cc2sc(NC(=O)c3ccco3)nc2cc1Cl | -1 | 5 | 3 | 4 | 14* | 20* | 1
COCCNC(=O)c1ccc2c(c1)NC(=O)CS2 | -2 | 1 | 0 | 0 | 2 | x | x
O=c1[nH]c(CSc2ccccn2)nc2ccccc12 | 0 | 5 | 3.6* | 2 | 18* | 14* | 1
COc1ccc(N2C(=O)c3ccccc3NC23CCCC3)cc1 | 0 | 5 | 4.5* | 4 | 14* | 9 | 0
COC(=O)c1ccc2nc(-c3ccc(OC)c(OC)c3)c(Cc3cccc(F)c3)n2c1 | 0 | -2 | -2 | 1 | -3 | x | x
O=C(Nc1ccccn1)c1ccc(Br)s1 | 1 | 3 | 1 | 1 | 16* | 13* | 1
O=C(Nc1cccc(Cl)c1)c1ccc(OC(=S)N2CCOCC2)cc1 | -1 | 0 | 1 | 1 | 19* | 7 | 0
CN=c1scc(-c2ccccc2F)n1/N=C(\C)c1cccnc1 | 0 | 2 | 3 | 4 | 15* | 12* | 1
SMILES | ssDAF-12 act | SMARCA2 act | DAX1 StAR inh | hcDAF12 agonist | hgDAF-12 ag | hgDAF12 conf | LXRb DAF12 ctr
CC(=O)C[C@@H]1SC[C@H](c2ccccc2)N1S(=O)(=O)c1ccc(C)cc1 | 0 | -2 | 0 | -1 | 4 | x | x
O=C(OCc1csc(-c2ccccc2)n1)c1cccs1 | -1 | 3 | 1 | 2 | 4 | x | x
CCOC(=O)c1ccc(OS(=O)(=O)c2ccccc2)c(OC)c1 | 0 | 6 | 3 | 4 | 16* | 11* | 1
Cn1cccc1C(=O)NCc1ccc(Cl)cc1 | -1 | -3 | 0 | 1 | -1 | x | x
CCC(C)c1ccc(NC(=O)COC(=O)CCNC(=O)c2ccco2)cc1 (stereo unspecified) | -1 | -1 | 2 | 2 | 3 | x | x
COc1ccc(OCC(=O)N/N=C\c2ccco2)cc1 | -1 | 7 | 0 | -1 | 1 | x | x
